Source: the supplement of paper PMC10849652
The full data set covers some 8,800 targets. This sample favours those with a hit. About 0.5% of all pairs of compound and target were hits.

Columns and labels:
Experiment in all cases: log2 fold change, soluble protein after heating vs DMSO (PISA); higher = thermal stabilisation; K562 lysate, 10 uM; active = over 0.2 and 3.5 SD of the protein, either way, in both replicates (recomputed)
alvocidib = compound: CN1CC[C@H](c2c(O)cc(O)c3c(=O)cc(-c4ccccc4Cl)oc23)[C@H](O)C1 [alvocidib]
Summary of the method: (§1)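 The values are log-two fold changes in thermal stability compared with solvent controls and come from duplicates. They were obtained by TMTpro 16plex LC-MS/MS, with channel sums equalised, on the supernatant after 21,000xg for 90 min. That supernatant came from crude K562 extract at 1 mg/mL protein treated with 10 μM compound for 30 min, heated for 3 min across 48°C-58°C, pooled and brought to 0.5% NP-40 at 4°C.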

Tubastatin A = compound: CN1CCc2c(c3ccccc3n2Cc2ccc(C(=O)NO)cc2)C1 [Tubastatin A]
Summary of the method: as §1

[1] = compound: CNC(=O)C1=CC=CC=C1NC2=NC(=NC=C2Cl)NC3=C(C=C(C=C3)N4CCOCC4)OC
Summary of the method: as §1

defactinib = compound: CNC(=O)c1ccc(Nc2ncc(C(F)(F)F)c(NCc3nccnc3N(C)S(C)(=O)=O)n2)cc1 [defactinib]
Summary of the method: as §1

[2] = compound: CNc1nc(-c2ccc3c(N)n[nH]c3c2)cc(N2C[C@@H](C(=O)NC3CCCCC3)CC[C@H]2C)n1
Summary of the method: as §1

encorafenib = compound: COC(=O)N[C@@H](C)CNc1nccc(-c2cn(C(C)C)nc2-c2cc(Cl)cc(NS(C)(=O)=O)c2F)n1 [encorafenib]
Summary of the method: as §1

[3] = compound: COC(=O)[C@H](CCSC)NC(=O)C1=C(C=C(C=C1)NC[C@H](CS)N)C2=CC=CC=C2
Summary of the method: as §1

alisertib = compound: COc1cc(Nc2ncc3c(n2)-c2ccc(Cl)cc2C(c2c(F)cccc2OC)=NC3)ccc1C(=O)O [alisertib]
Summary of the method: as §1

[4] = compound: COc1cc2nc(-c3cc(F)ccc3O)nc(N[C@@H]3CNC[C@H]3C(C)(C)O)c2cc1OC
Summary of the method: as §1

gefitinib = compound: COc1cc2ncnc(Nc3ccc(F)c(Cl)c3)c2cc1OCCCN1CCOCC1 [gefitinib]
Summary of the method: as §1

lapatinib = compound: CS(=O)(=O)CCNCc1ccc(-c2ccc3ncnc(Nc4ccc(OCc5cccc(F)c5)c(Cl)c4)c3c2)o1 [lapatinib]
Summary of the method: as §1

pictilisib = compound: CS(=O)(=O)N1CCN(Cc2cc3nc(-c4cccc5[nH]ncc45)nc(N4CCOCC4)c3s2)CC1 [pictilisib]
Summary of the method: as §1

crizotinib = compound: C[C@@H](Oc1cc(-c2cnn(C3CCNCC3)c2)cnc1N)c1c(Cl)ccc(F)c1Cl [crizotinib]
Summary of the method: as §1

[5] = compound: C[C@H](C1=CC=C(C=C1)C(=O)NC2=C3C=CNC3=NC=C2)N
Summary of the method: as §1

duvelisib = compound: C[C@H](Nc1ncnc2nc[nH]c12)c1cc2cccc(Cl)c2c(=O)n1-c1ccccc1 [duvelisib]
Summary of the method: as §1

gandotinib = compound: Cc1cc(Nc2cc(CN3CCOCC3)c3nc(C)c(Cc4ccc(Cl)cc4F)n3n2)n[nH]1 [gandotinib]
Summary of the method: as §1

tozasertib = compound: Cc1cc(Nc2cc(N3CCN(C)CC3)nc(Sc3ccc(NC(=O)C4CC4)cc3)n2)n[nH]1 [tozasertib]
Summary of the method: as §1

doramapimod = compound: Cc1ccc(-n2nc(C(C)(C)C)cc2NC(=O)Nc2ccc(OCCN3CCOCC3)c3ccccc23)cc1 [doramapimod]
Summary of the method: as §1

bafetinib = compound: Cc1ccc(NC(=O)c2ccc(CN3CC[C@H](N(C)C)C3)c(C(F)(F)F)c2)cc1Nc1nccc(-c2cncnc2)n1 [bafetinib]
Summary of the method: as §1

[6] = compound: Cc1cccc(CC(=O)N2CCc3c2ccc(-c2cn(C)c4ncnc(N)c24)c3F)n1
Summary of the method: as §1

Chain of UniProt Q96S99 (Q96S99 whole entry, looked up): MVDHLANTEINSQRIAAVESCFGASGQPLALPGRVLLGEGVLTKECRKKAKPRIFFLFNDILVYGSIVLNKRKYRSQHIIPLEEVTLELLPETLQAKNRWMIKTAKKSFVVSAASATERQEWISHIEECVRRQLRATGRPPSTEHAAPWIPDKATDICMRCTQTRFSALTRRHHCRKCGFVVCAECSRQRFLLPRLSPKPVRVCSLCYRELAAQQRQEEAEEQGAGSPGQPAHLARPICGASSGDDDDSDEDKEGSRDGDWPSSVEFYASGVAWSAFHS
Chain of UniProt Q96I23 (Q96I23 whole entry, looked up): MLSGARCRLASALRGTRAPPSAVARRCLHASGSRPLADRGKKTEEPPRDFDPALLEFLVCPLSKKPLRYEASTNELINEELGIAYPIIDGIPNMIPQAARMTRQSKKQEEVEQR
Chain of UniProt P50336 (P50336 whole entry, looked up): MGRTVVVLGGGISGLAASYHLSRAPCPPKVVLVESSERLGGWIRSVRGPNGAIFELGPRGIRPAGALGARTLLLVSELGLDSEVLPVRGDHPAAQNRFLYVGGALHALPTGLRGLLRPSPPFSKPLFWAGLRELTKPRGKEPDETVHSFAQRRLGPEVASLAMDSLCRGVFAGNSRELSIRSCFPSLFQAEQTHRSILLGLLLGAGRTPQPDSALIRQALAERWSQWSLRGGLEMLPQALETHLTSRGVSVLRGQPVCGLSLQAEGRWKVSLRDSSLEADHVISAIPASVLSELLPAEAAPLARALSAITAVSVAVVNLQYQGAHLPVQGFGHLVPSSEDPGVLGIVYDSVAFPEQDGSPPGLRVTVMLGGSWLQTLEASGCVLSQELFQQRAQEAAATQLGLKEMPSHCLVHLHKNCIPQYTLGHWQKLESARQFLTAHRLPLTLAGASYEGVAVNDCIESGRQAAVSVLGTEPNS
Chain of UniProt O75569 (O75569 whole entry, looked up): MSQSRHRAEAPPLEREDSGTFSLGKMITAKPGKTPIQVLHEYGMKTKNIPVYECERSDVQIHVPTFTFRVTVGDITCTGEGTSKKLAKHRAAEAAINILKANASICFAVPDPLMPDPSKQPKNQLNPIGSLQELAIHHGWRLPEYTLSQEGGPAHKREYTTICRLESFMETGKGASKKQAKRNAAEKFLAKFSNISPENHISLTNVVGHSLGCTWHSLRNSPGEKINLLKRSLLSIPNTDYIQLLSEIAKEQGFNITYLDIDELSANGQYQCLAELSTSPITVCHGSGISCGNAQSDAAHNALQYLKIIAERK
Chain of UniProt P28340 (P28340 whole entry, looked up): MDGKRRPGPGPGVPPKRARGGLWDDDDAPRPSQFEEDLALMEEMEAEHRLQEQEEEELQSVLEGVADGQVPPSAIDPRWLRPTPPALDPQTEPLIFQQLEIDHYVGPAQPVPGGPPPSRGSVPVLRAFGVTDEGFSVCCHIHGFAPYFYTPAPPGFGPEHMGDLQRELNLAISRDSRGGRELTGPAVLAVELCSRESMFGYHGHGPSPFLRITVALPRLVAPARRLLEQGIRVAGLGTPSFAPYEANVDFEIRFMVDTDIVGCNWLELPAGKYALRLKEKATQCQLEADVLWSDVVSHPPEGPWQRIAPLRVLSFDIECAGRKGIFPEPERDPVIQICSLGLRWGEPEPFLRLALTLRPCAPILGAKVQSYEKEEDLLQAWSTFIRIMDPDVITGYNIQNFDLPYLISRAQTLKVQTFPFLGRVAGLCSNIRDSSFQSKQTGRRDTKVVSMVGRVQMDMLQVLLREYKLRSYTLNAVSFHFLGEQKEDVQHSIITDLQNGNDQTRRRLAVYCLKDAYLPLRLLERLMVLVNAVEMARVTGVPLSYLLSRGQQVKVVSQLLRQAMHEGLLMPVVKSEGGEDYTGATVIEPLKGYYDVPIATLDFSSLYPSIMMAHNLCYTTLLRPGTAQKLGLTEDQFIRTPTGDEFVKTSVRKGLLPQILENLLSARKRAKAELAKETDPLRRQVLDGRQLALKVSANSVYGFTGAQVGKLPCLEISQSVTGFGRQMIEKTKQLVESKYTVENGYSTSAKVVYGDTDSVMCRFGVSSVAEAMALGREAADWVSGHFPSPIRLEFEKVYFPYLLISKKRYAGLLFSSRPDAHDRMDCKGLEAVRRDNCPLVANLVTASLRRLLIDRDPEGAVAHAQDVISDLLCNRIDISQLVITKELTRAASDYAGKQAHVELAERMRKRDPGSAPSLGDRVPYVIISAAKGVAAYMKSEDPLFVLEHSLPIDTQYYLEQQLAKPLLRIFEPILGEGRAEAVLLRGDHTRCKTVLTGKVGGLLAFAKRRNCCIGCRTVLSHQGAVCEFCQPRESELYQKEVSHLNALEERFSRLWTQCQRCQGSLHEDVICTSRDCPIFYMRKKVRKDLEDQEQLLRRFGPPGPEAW
Chain of UniProt Q13442 (Q13442 whole entry, looked up): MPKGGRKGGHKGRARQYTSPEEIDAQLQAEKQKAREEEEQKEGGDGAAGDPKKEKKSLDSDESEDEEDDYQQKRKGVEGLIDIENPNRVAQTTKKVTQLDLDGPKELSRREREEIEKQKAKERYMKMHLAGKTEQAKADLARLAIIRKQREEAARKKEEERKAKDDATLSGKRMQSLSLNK
Chain of UniProt Q8IZ21 (Q8IZ21 whole entry, looked up): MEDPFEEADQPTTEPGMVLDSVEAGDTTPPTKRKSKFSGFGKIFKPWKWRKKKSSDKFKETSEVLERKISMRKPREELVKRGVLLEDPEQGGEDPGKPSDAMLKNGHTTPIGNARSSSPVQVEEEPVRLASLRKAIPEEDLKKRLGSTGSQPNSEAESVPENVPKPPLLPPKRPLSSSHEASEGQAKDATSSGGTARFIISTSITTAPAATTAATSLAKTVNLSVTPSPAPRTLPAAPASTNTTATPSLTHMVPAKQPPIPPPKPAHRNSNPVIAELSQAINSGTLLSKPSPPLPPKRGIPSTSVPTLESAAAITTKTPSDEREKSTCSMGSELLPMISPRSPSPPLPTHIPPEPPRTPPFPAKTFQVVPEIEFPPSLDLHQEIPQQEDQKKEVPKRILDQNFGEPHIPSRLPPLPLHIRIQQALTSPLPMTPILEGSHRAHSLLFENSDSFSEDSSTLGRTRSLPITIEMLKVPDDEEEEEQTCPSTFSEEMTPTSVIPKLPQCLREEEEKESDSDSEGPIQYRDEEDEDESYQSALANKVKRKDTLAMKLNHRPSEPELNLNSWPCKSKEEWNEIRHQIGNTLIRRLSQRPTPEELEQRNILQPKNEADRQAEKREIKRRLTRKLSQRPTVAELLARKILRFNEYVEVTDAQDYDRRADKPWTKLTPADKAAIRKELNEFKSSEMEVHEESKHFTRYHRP
Chain of UniProt Q16875 (Q16875 whole entry, looked up): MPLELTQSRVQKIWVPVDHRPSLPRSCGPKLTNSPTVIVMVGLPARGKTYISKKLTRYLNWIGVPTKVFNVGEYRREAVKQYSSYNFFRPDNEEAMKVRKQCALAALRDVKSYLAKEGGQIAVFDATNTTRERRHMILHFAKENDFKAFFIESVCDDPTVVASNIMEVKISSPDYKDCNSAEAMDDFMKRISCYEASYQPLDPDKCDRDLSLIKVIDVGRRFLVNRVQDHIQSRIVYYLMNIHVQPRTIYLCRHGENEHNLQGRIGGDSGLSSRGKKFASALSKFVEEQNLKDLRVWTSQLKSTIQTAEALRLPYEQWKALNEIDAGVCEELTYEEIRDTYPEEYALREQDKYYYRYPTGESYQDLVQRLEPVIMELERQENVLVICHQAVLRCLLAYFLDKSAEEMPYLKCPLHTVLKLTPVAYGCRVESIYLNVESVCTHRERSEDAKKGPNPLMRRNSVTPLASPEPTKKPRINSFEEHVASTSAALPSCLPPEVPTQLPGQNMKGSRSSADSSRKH
Chain of UniProt Q13362 (Q13362 whole entry, looked up): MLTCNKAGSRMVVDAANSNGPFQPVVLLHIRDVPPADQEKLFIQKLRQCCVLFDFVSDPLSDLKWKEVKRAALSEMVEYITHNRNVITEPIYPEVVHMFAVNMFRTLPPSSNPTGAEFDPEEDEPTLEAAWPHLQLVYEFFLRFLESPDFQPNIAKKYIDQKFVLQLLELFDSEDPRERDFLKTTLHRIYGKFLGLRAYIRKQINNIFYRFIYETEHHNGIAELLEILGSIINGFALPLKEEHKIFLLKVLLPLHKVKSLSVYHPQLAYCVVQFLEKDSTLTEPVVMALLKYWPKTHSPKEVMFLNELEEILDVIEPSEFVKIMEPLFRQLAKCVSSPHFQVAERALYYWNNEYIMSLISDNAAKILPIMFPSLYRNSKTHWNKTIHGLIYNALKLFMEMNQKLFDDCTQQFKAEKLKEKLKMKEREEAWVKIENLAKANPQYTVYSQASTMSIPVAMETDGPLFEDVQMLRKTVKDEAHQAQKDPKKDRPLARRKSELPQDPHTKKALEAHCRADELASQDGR

| Target | log2 fold change (alvocidib) | log2 fold change (Tubastatin A) | log2 fold change [1] | log2 fold change (defactinib) | log2 fold change [2] | log2 fold change (encorafenib) | log2 fold change [3] | log2 fold change (alisertib) | log2 fold change [4] | log2 fold change (gefitinib) | log2 fold change (lapatinib) | log2 fold change (pictilisib) | log2 fold change (crizotinib) | log2 fold change [5] | log2 fold change (duvelisib) | log2 fold change (gandotinib) | log2 fold change (tozasertib) | log2 fold change (doramapimod) | log2 fold change (bafetinib) | log2 fold change [6] |
| --- | --- | --- | --- | --- | --- | --- | --- | --- | --- | --- | --- | --- | --- | --- | --- | --- | --- | --- | --- | --- |
| PHACTR4 isoform 2 (UniProt Q8IZ21) | 0.209 (inactive) | 0.016 (inactive) | -0.024 (inactive) | 0.012 (inactive) | 0.1 (inactive) | -0.01 (inactive) | -0.016 (inactive) | -0.019 (inactive) | 0.004 (inactive) | -0.022 (inactive) | -0.015 (inactive) | -0.014 (inactive) | -0.005 (inactive) | 0.764 (active) | 0 (inactive) | -0.121 (inactive) | -0.03 (inactive) | -0.003 (inactive) | 0.022 (inactive) | -0.196 (inactive) |
| PPP2R5C isoform 4 (UniProt Q13362) | 0.059 (inactive) | -0.014 (inactive) | -0.022 (inactive) | -0.01 (inactive) | -0.08 (inactive) | -0.03 (inactive) | -0.047 (inactive) | -0.036 (inactive) | 0.009 (inactive) | -0.007 (inactive) | -0.05 (inactive) | 0 (inactive) | 0.015 (inactive) | -0.051 (inactive) | 0.213 (inactive) | -0.034 (inactive) | 0.025 (inactive) | -0.11 (inactive) | -0.077 (inactive) | 0.055 (inactive) |
| PFKFB3 isoform 4 (UniProt Q16875) | -0.012 (inactive) | -0.05 (inactive) | 0.058 (inactive) | -0.006 (inactive) | 0.012 (inactive) | 0.041 (inactive) | -0.137 (inactive) | -0.01 (inactive) | 0 (inactive) | -0.01 (inactive) | -0.228 (inactive) | -0.057 (inactive) | -0.021 (inactive) | 0.004 (inactive) | -0.009 (inactive) | -0.006 (inactive) | -0.003 (inactive) | 0.007 (inactive) | -0.03 (inactive) | 0.007 (inactive) |
| PDAP1 (UniProt Q13442) | -0.074 (inactive) | 0.063 (inactive) | 0.004 (inactive) | -0.012 (inactive) | 0.109 (inactive) | -0.038 (inactive) | -0.017 (inactive) | 0.006 (inactive) | 0.018 (inactive) | -0.029 (inactive) | -0.004 (inactive) | 0.03 (inactive) | 0.043 (inactive) | -0.232 (active) | -0.043 (inactive) | 0.135 (inactive) | -0.026 (inactive) | -0.03 (inactive) | 0.006 (inactive) | 0.089 (inactive) |
| PLEKHF1 (UniProt Q96S99) | -0.001 (inactive) | -0.051 (inactive) | 0.058 (inactive) | -0.007 (inactive) | -0.033 (inactive) | -0.025 (inactive) | -0.009 (inactive) | -0.008 (inactive) | -0.001 (inactive) | 0.007 (inactive) | -0.022 (inactive) | -0.016 (inactive) | -0.021 (inactive) | -0.043 (inactive) | 0.058 (inactive) | 0.023 (inactive) | 0.02 (inactive) | 0.016 (inactive) | 0.013 (inactive) | 0.026 (inactive) |
| POLD1 (UniProt P28340) | 0.012 (inactive) | -0.075 (inactive) | 0.035 (inactive) | 0.027 (inactive) | 0.011 (inactive) | 0.008 (inactive) | 0.074 (inactive) | 0.007 (inactive) | 0.007 (inactive) | -0.036 (inactive) | -0.014 (inactive) | -0.021 (inactive) | -0.022 (inactive) | 0.013 (inactive) | -0.019 (inactive) | -0.061 (inactive) | 0.003 (inactive) | 0.02 (inactive) | -0.022 (inactive) | 0.017 (inactive) |
| PYURF (UniProt Q96I23) | 0.077 (inactive) | 0.041 (inactive) | 0.073 (inactive) | 0.181 (inactive) | 0.019 (inactive) | 0.113 (inactive) | 0.027 (inactive) | 0.007 (inactive) | -0.007 (inactive) | -0.038 (inactive) | 0.036 (inactive) | -0.066 (inactive) | 0.016 (inactive) | 0.01 (inactive) | 0.087 (inactive) | -0.015 (inactive) | -0.048 (inactive) | 0.011 (inactive) | 0.091 (inactive) | 0.015 (inactive) |
| PRKRA (UniProt O75569) | 0.024 (inactive) | -0.254 (inactive) | 0.028 (inactive) | 0.02 (inactive) | -0.009 (inactive) | -0.001 (inactive) | 0.146 (inactive) | -0.019 (inactive) | -0.004 (inactive) | -0.006 (inactive) | 0.01 (inactive) | -0.003 (inactive) | -0.021 (inactive) | -0.017 (inactive) | 0 (inactive) | -0.094 (inactive) | -0.005 (inactive) | -0.01 (inactive) | -0.003 (inactive) | 0.032 (inactive) |
| PPOX (UniProt P50336) | -0.004 (inactive) | -0.124 (inactive) | 0.257 (inactive) | -0.03 (inactive) | 0.107 (inactive) | -0.017 (inactive) | 0.076 (inactive) | 0.005 (inactive) | -0.035 (inactive) | -0.043 (inactive) | 0.379 (active) | 0.111 (inactive) | -0.068 (inactive) | -0.075 (inactive) | 0.04 (inactive) | 0.581 (active) | 0.003 (inactive) | 0.206 (inactive) | -0.028 (inactive) | 0.11 (inactive) |
